A selection: hits, their analogues and other compounds. The true share with any hit is near 9.4%.
AMA1 RON2 block: disrupts binding of P. falciparum AMA1 to RON2 | hit rate 0.2% among 360,000 | AlphaScreen AMA1-biotinylated RON2 peptide binding | Potency, µM (top dose mostly 58.2 µM), inactives show at the highest dose activity change, negative = inhibition, hits mostly inhibitors | AID 720542;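 also: 0% = vehicle wells and -100% = peptide control; nearly all actives have a fitted effect of over 45% in size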
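AMA1 (3D7) with his tag at 25 nM final met compounds first, then biotinylated RON2 peptide at 25 nM; detection used donor plus acceptor beads, 10 µg/mL apiece, read by AlphaScreen after 30 min at room temperature.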
Pf growth 48h: P. falciparum growth inhibition at 48 hours (one generation); hit rate 5.9% among 310,000; P. falciparum luciferase growth in erythrocytes, 48 h; Potency, µM (series often up to 28.7 µM), for the others: top-dose activity change, negative = inhibition, most hits filed as inhibitors; also: % is scaled to controls: 0 for no effect and ±100 for the full control effect
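First compound was added to culture medium, then infected red cells at 0.1% parasitemia and 2% hematocrit (final). After incubation at 37 C under 5% CO2, luciferase detection reagent was dispensed and light output recorded.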
SARS PLpro yeast: SARS-CoV PLP inhibition in yeast. S. cerevisiae expressing SARS-CoV PLpro, growth rescue. hit rate 0.19% among 330,000. Potency, µM (doses to about 32.9 µM), without a hit: top-dose activity, positive = growth rescue, most hits filed as activators. AID 485353; calls by dose curve; also: 0% is about no effect; nearly all actives have a fitted effect of over 55% in size
Pf growth 96h: inhibits malaria parasite growth, 96 h; P. falciparum luciferase reporter growth, 96 h; AID 504834; Potency, µM (doses to about 28.7 µM), for inactives: at the highest dose activity change, negative = inhibition, actives largely listed as inhibitors; hit rate 6.9% among 320,000; also: % is scaled to controls: 0 for no effect and ±100 for the full control effect
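P. falciparum expressing integrated firefly luciferase, in erythrocytes at 2% hematocrit, 0.05% parasitemia, incubated with compounds 96 h at 37 C, 5% CO2. Growth inhibition read as loss of luminescence; two-generation exposure targets delayed-death apicoplast inhibitors.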
The depositor's hits bear a star; ? = inconclusive; . = no result given; [ ] = remark or other dose. Unless noted, calls follow the shape of the dose curve; as a rule, active = well fitted curve in the direction sought with a large enough effect; inconclusive = small, poorly fitted or top-dose-only effect, or another doubt; inactive = no such curve, though single readings can be large; an effect the other way counts as inactive or inconclusive. Potency is read from the fitted curve at half-maximal effect.

SMILES	AMA1 RON2 block	Pf growth 48h	SARS PLpro yeast	Pf growth 96h
Cc1ccc(-c2nc(NCCN3CCOCC3)c3ccccc3n2)cc1	-10%	.	-4%	4.1µM*
CCCCN(C)CCNC(=O)c1cc(-c2cccnc2)nc2ccc(S(=O)(=O)N3CCC(C)CC3)cc12	7%	?	1%	-8%
O=C1c2ccccc2NC(c2ccc(O)cc2)N1Cc1ccco1 (stereo unspecified)	3%	-24%	5%	?
O=C(N/N=C/c1c(O)ccc2ccccc12)Nc1ccccc1	67%	.	.	.
Nc1c(S(=O)(=O)c2cccs2)c2nc3ccccc3nc2n1Cc1ccc2c(c1)OCO2	1%	15µM*	18%	.
CCCOC(=O)/C(=C\c1ccc([N+](=O)[O-])o1)NC(=O)c1ccccc1	4%	?	-17%	0.41µM*
COc1ccc(C2C3C=CCC(c4cccc(-c5ccc(C)cc5)c4)C3C(=O)N2Cc2ccccc2)cc1Cl (stereo unspecified)	-8%	12µM*	-3%	?
COc1ccc(CC2(CO)CCN(Cc3cccc4nccnc34)CC2)cc1	8%	-5%	-1%	?
Cc1cccc(OCC(=O)N2CCN(Cc3ccc([N+](=O)[O-])cc3)CC2)c1	?	12%	-1%	23%
Cc1cccc(CCNC(=O)C2CCCN(S(=O)(=O)c3cccc4nsnc34)C2)c1 (stereo unspecified)	-10%	?	4%	35%
CC(C)OC(=O)c1cc(-c2ccc(C=O)o2)ccc1Cl	7%[11.6 µM]	31%	-27%	15µM*
CN(C)c1ccc(S(=O)(=O)N2CCCCC2)cc1NC(=O)CN1C(=O)NC(C)(c2ccccc2)C1=O (stereo unspecified)	-4%	?	0%	?
CC1Cc2ccccc2N1C(=O)CSc1nnnn1C1CCCC1 (stereo unspecified)	-2%	-10%	5%	34%
CCC(=O)c1ccc(OCC(=O)OCC(=O)NC2CCCCCCC2)cc1	2%	12%	-3%	21%
Cc1cc(C)c2nc(NNC(=O)c3ccc(S(=O)(=O)N4CC(C)CC(C)C4)cc3)sc2c1 (stereo unspecified)	53%	2.6µM*	?	1.9µM*
Cc1ccc(C(=O)OCCOc2cccc(Cl)c2)cc1S(=O)(=O)N1CCOCC1	-2%	23%	-1%	?
CC(=O)Nc1nc2ccccc2n1Cc1ccccc1C	?	7.4µM*	7%	34%
COc1cccc(N/C(SCc2ccccc2Cl)=C(/C#N)C(=O)NCc2cccs2)c1	?	10µM*	21%	?
Cc1ccc(-c2c(C(=O)N/N=C/c3cccc(Cl)c3)nnn2-c2nonc2N)cc1	-2%	0.052µM*	8%	?
O=C(CC(=O)c1ccccc1)Nc1ccccc1C(F)(F)F	-13%	21%	-1%	12µM*
CCN(CC)c1nc(N)c2c(N)n(-c3ccccc3C)c(=S)c(C#N)c2c1C#N	9%	12%	-5%	.
CCOc1ccc(S(=O)(=O)NCCC(=O)N2CC=C(c3ccccc3)CC2)cc1	11%	9.3µM*	-2%	?
O=C(O)Cn1cc(C(=S)N2CCOCC2)c2ccccc21	2%	-2%	0%	.
COc1ccc(N2CCN(C(=O)c3ccc(C(C)(C)C)cc3)CC2)cc1	?	.	-13%	8%
CCOc1ccc2nc(NC(=O)C(NS(=O)(=O)c3cccs3)C(C)C)sc2c1 (stereo unspecified)	-7%	0%	3%	?
SMILES	AMA1 RON2 block	Pf growth 48h	SARS PLpro yeast	Pf growth 96h
COc1cc(COc2ccc3c(C)c(Cc4ccccc4)c(=O)oc3c2)cc(OC)c1OC	6%	8.3µM*	1%	?
CCOC(=O)c1ccc(OS(=O)(=O)c2ccccc2)c(OC)c1	0%	198%	-28%	351%
CCOC(=O)c1c[nH]c2c3c(ccc2c1=O)CCCC3	-8%	0.33µM*	0%	?
CSc1nnc(NC(=O)c2ccc(C)c(S(=O)(=O)N3CCOCC3)c2)s1	-2%	11%	-3%	26%
Nc1nonc1C(=O)NCCNCc1ccccc1	8%	.	2%	12µM*
NC(=O)CN1CCOCCOCCN(CC(N)=O)CCOCCOCC1	67%	-11%	-2%	?
Cc1oc(-c2cc(F)ccc2F)nc1CN1CCN(C)C(=O)[C@@H]1C	35%	?	1%	?
COc1ccc(S(=O)(=O)Nc2ccc(F)cc2)cc1N(C)S(=O)(=O)c1ccc(Cl)cc1	8%	5.2µM*	?	-20%
C=CCOc1ccccc1OC[C@H](O)CNC(C)C	.	-25%[12.8 µM]	.	?
FC(F)(F)c1cc(Nc2ccccc2)nc(-c2ccccn2)n1	51%	2.9µM*	-4%	?
Cc1ccc(C(C(=O)NCc2ccco2)N(CCc2ccccc2)C(=O)Cn2nnc3ccccc32)o1 (stereo unspecified)	5%	13µM*	-6%	.
CCNc1nc(NCC)nc(SCCOc2ccc(C)cc2)n1	-1%	?	-138%	?
CCOC(=O)C(CC)Sc1nnc(COc2ccc(C)cc2)n1-c1ccccc1 (stereo unspecified)	25%	13µM*	-22%	?
COc1cc(NC(=O)CN(C)CCOc2ccccc2)c(C)cc1[N+](=O)[O-]	-1%	12µM*	1%	?
COc1ccc(NC(=O)C2CCCN2S(=O)(=O)c2cccc3cccnc23)c(OC)c1 (stereo unspecified)	-8%	-7%	-60%	10µM*
CC(C)(C)OC(=O)N1CCC(c2c(C(=O)O)cnn2-c2ccccc2)CC1	2%	-14%	2%	?
CCN(CC)S(=O)(=O)c1ccc2[nH]cc(C(=O)NCCc3ccc(OC)c(OC)c3)c(=O)c2c1	0%	?	6%	8.3µM*
O=C(N[C@@H](Cc1ccccc1)C(=O)OCc1ccccc1)c1ccco1	-4%	.	-19%	.
CCN(CC)S(=O)(=O)c1ccc(Cl)c(NC(=S)NC(=O)C2CCCC2)c1	60%	13µM*	5%	?
CN1C[C@@H]2C(c3ccc(Cl)nc3)C3(c4ccccc4)CC2(C3)[C@H]1c1ccccc1 (stereo partly specified)	-22%	9.3µM*	2%	13µM*
Clc1ccc2c(N/N=C/c3cccnc3)ccnc2c1	4%	0.66µM*	-3%	0.83µM*
CCOc1ccccc1-c1noc(CCC(=O)Nc2cccnc2)n1	4%	11%	8%	8.3µM*
COc1cccc(-c2ncc3ccccc3c2COC(=O)c2cccc(Br)c2)c1	-5%	?	5%	4.7µM*
O=C(NNC1=C(C(=O)C(F)(F)F)CCC1)c1ccc(Cl)cc1	63%	19%	-47%	2.9µM*
Cc1ccc(OCCCC(=O)Nc2nccs2)cc1	-14%	26%	8%	?
SMILES	AMA1 RON2 block	Pf growth 48h	SARS PLpro yeast	Pf growth 96h
CC1=CC(C)(C)Nc2ccc(Cc3ccc4c(c3)C(C)=CC(C)(C)N4)cc21	16µM*	?	-3%	?
CC(C)(C)OC(=O)NC(Cc1ccccc1)C(=O)N1CCC(C(=O)NCC(=O)Nc2ccc(F)cc2)CC1 (stereo unspecified)	12%	?	0%	12µM*
Cc1onc(-c2ccccc2Cl)c1C(=O)N1CCc2ccccc2C1	-1%	?	.	?
CCOC(=O)c1cnc(-n2nc(C)cc2C)nc1NNc1cc(-c2ccccc2)nc(C)n1	.	?	-3%	?
CCOC(=O)N1CCN(CC(=O)Nc2sc(CC)cc2C(=O)c2ccc(OC)cc2)CC1	-5%	?	0%	10µM*
COc1ccc(/C=C2\SC(=S)N(CCC(=O)NC3=NCCS3)C2=O)cc1OC	8%[2.32 µM]	28%	2%	39%

Screens deposited in PubChem BioAssay by National Center for Advancing Translational Sciences (NCATS).
